Publication PMC11062922 (Nature Chemical Biology, 2023)

Columns and labels:
Set-up in all cases: species or system human, MV4-11 + K-562 + COLO205 + SK-N-BE2 + OVCAR-8
[1] = tested on: AMPK-alpha2; details: compound concentrations: 100 nM and 1000 nM (sheet 'Samples')
[2] = tested on: CIT; details: compound concentrations: 100 nM and 1000 nM (sheet 'Samples')
[3] = tested on: CLK2; details: compound concentrations: 100 nM and 1000 nM (sheet 'Samples')
[4] = tested on: CSNK2A1; details: read-out: Kinobeads Data; compound concentrations: 100 nM and 1000 nM (sheet 'Samples'); n = 1
[5] = tested on: CSNK2A2; details: read-out: Kinobeads Data; compound concentrations: 100 nM and 1000 nM (sheet 'Samples'); n = 1
[6] = tested on: DDR1; details: compound concentrations: 100 nM and 1000 nM (sheet 'Samples')
[7] = tested on: DDR2; details: compound concentrations: 100 nM and 1000 nM (sheet 'Samples')
[8] = tested on: DYRK1B; details: compound concentrations: 100 nM and 1000 nM (sheet 'Samples')
[9] = tested on: EPHB1; details: compound concentrations: 100 nM and 1000 nM (sheet 'Samples')
[10] = tested on: JAK2(JH1domain-catalytic); details: compound concentrations: 100 nM and 1000 nM (sheet 'Samples')
[11] = tested on: LCK; details: compound concentrations: 100 nM and 1000 nM (sheet 'Samples')
[12] = tested on: MAP3K4; details: compound concentrations: 100 nM and 1000 nM (sheet 'Samples')
[13] = tested on: MEK5; details: compound concentrations: 100 nM and 1000 nM (sheet 'Samples')
[14] = tested on: MERTK; details: compound concentrations: 100 nM and 1000 nM (sheet 'Samples')
[15] = tested on: NEK2; details: compound concentrations: 100 nM and 1000 nM (sheet 'Samples')
[16] = tested on: PKAC-beta; details: compound concentrations: 100 nM and 1000 nM (sheet 'Samples')
[17] = tested on: SLK; details: compound concentrations: 100 nM and 1000 nM (sheet 'Samples')
[18] = tested on: SYK; details: compound concentrations: 100 nM and 1000 nM (sheet 'Samples')
[19] = tested on: TBK1; details: compound concentrations: 100 nM and 1000 nM (sheet 'Samples')
[20] = tested on: TYK2(JH2domain-pseudokinase); details: compound concentrations: 100 nM and 1000 nM (sheet 'Samples')
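Note: kinobeads ε competition pulldown from cell lysate, compound preincubated 45 min at 4 °C, bound kinases quantified by LC–MS/MS relative to DMSO control.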

COc1cc(Nc2ncc3c(C)nc(-c4cc5ccccc5[nH]4)n3n2)cc(OC)c1OC [GW869516X]
78 nM: potency estimated from few doses [4]
no target: Kinobeads Data [1] | Kinobeads Data [2] | Kinobeads Data [3] | Kinobeads Data [6] | Kinobeads Data [7] | Kinobeads Data [8] | Kinobeads Data [9] | Kinobeads Data [10] | Kinobeads Data [11] | Kinobeads Data [12] | Kinobeads Data [13] | Kinobeads Data [14] | Kinobeads Data [15] | Kinobeads Data [16] | Kinobeads Data [17] | Kinobeads Data [18] | Kinobeads Data [19] | Kinobeads Data [20]
56 nM: potency estimated from few doses [5]
